# Experimental data from PubChem BioAssay (NCATS).
# “And” between values parts separate entries of the source, which are not always exact repeats. Equal entries are not always repeated. Records with an inconclusive call do not appear. The source made the active and inactive calls. Unless noted, calls follow the shape of the dose curve; as a rule, active = well fitted activation curve with a large enough effect; inconclusive = small, poorly fitted or top-dose-only effect; inactive = flat fitted curve, though single readings scatter.
# Target: Cellular tumor antigen p53 (Homo sapiens) (UniProt P04637)
# Experiment: Primary qHTS for small molecule compounds that upregulate eGFP-tagged delta133p53alpha (in C-terminal) cells. (AID 2060324);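 as to GFP increase (activation): 0% = DMSO wells and 100% = 57.5 µM 5-azacytidine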
# Details: NCI-H358 delta133p53alpha-eGFP (C-terminal tag), GFP fluorescence imaging, 24 h; series mostly up to 57.5 µM; GFP increase (activation): at the top concentration
# In short: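 Readout: filtered GFP peak intensity of gated cells (laser scanning cytometer), normalized plate-wise to intraplate controls, DMSO wells = 0% activity. Cells: NCI-H358 D133p53a-eGFP, dox 100 ng/ml 24 h beforehand, then compound 24 h, 37 °C.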
# Potency is read from the fitted curve at half-maximal effect.
# Chain of Cellular tumor antigen p53 (Homo sapiens) (P04637 whole entry, looked up): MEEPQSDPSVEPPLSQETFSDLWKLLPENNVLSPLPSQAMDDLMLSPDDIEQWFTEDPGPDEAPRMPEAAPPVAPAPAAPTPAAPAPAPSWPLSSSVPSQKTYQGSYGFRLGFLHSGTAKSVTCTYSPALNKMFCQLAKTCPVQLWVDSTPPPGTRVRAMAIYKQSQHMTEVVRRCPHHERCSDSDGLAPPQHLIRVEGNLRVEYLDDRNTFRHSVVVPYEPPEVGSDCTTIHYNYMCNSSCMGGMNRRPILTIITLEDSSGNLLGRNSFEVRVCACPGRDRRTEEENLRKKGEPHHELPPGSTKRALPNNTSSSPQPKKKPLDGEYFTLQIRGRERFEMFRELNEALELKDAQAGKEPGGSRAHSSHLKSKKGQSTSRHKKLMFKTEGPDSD
Compound,GFP increase (activation),Potency
CC(N)(Cc1ccc(O)c(O)c1)C(=O)O (centres undefined),-6.11% (inactive),
CC(C)(C)c1ccc(S(=O)(=O)/C=C/C#N)cc1,,26.9 µM (active)
N#C/C(=C\c1ccc(O)c(O)c1)C(=O)c1ccc(O)c(O)c1,4.97% (inactive),
CN=c1nc(-c2ccccc2)n(-c2ccccc2)s1,4.29% (inactive),
O=C(/C=C/c1ccc(O)c(O)c1)OCCc1ccccc1,3.99% (inactive),
C1CCc2nnnn2CC1,-3.91% (inactive),
O=[N+]([O-])c1ccc2c(c1)S(=O)(=O)C=C2,,30.1 µM (active)
NC(N)=Nc1nc(CSCC/C(N)=N/S(N)(=O)=O)cs1,0.374% (inactive),
NCCC1CCCC(CCN)N1 (centres undefined),-13% (inactive),

# Target: Aldehyde dehydrogenase, mitochondrial (Homo sapiens) (UniProt P05091)
# Experiment: qHTS for Inhibitors of the Aldehyde Dehydrogenase Family (ALDH2) Validation screens (AID 2061302; active = well fitted inhibition curve with a large enough effect; title and protocol of this record describe different tests;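 as to activity change, negative = inhibition: plate controls were DMSO vehicle for no effect and maximal DPI positive control response for full effect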)
# Details: ALDH inhibition qHTS; series mostly up to 42.6 µM; activity change, negative = inhibition: at the top concentration
Compound,"activity change, negative = inhibition",Potency
CC(N)(Cc1ccc(O)c(O)c1)C(=O)O (centres undefined),-5.31% (inactive),
CC(C)(C)c1ccc(S(=O)(=O)/C=C/C#N)cc1,,1.26 µM (active) and 708 nM (active)
C1CCc2nnnn2CC1,-1.35% (inactive),
NC(N)=Nc1nc(CSCC/C(N)=N/S(N)(=O)=O)cs1,0.304% (inactive),
NCCC1CCCC(CCN)N1 (centres undefined),-7.43% (inactive),
